# Measurements reported in PubChem BioAssay (EPA / NIEHS).
# “And” between values parts separate entries of the source, which are not always exact repeats. Identical values can stand only once. Records with an inconclusive call do not appear. Some compounds were tested as several samples or in several runs, with calls that do not always agree. The source made the active and inactive calls. How the source made its calls: active means hit-call score of the fitted dose curve at least 0.9, where 1 is the maximum; inconclusive means response in the unintended direction; inactive means score below 0.9.
# What was measured:
# [1] = target: human Opioid Receptor Delta 1 (Opiate D1), OPRD1 (gene 4985) (UniProt P41143); test: NVS_GPCR_hOpiate_D1: NovaScreen (NVS) G Protein-Coupled Receptor Assay for human Opioid Receptor Delta 1 (Opiate D1) (AID 2283280)
# Summary of the method: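 Membrane preparations from CHO cells bearing the human receptor were incubated 1 h with test chemical, and bound radioligand was counted after filtration. Actives from 25 uM duplicate screening were retested in concentration-response.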
# [2] = target: human Adrenergic, Beta 1 Receptor (Adrb1), ADRB1 (gene 153) (UniProt P08588); test: NVS_GPCR_hAdrb1: NovaScreen (NVS) G Protein-Coupled Receptor Assay for human Adrenergic, Beta 1 Receptor (Adrb1) (AID 2283258)
# Summary of the method: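 Membranes/protein extracted from human neuroepithelioma cells, radioligand competition binding read by filtration and scintillation 2 h post-dose. Single 25 uM duplicate screen, then concentration-response follow-up; DMSO as negative control.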
# [3] = target: human Adrenergic, Alpha 2c Receptor (Adra2C), ADRA2C (gene 152) (UniProt P18825); test: NVS_GPCR_hAdra2C: NovaScreen (NVS) G Protein-Coupled Receptor Assay for human Adrenergic, Alpha 2c Receptor (Adra2C) (AID 2283259)
# Summary of the method: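 Screened first in duplicate at 25 uM, with actives then run as concentration series. Membranes from Sf9 cells were exposed for 1 h, and displacement of radioligand was counted after filtration, using DMSO as baseline.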
# [4] = target: Type-1 angiotensin II receptor (Homo sapiens) (UniProt P30556); test: NVS_GPCR_hAT1: NovaScreen (NVS) G Protein-Coupled Receptor Assay for human Angiotensin II receptor type 1 (AT1) (AID 2283263)
# Summary of the method: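 Hits from a 25 uM duplicate screen (threshold e.g. 30% inhibition) were run in concentration-response with 50 uM top concentration. Displacement of specific radioligand from KAN-TS membrane preparations measured after 3 h by filter scintillation, DMSO as baseline.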
# [5] = target: human Neurokinin, NK2 Receptor, TACR2 (gene 6865) (UniProt P21452); test: NVS_GPCR_hNK2: NovaScreen (NVS) G Protein-Coupled Receptor Assay for human Neurokinin, NK2 Receptor (AID 2283278);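 further: actives reduce bound radioligand signal relative to DMSO baseline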
# Summary of the method: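 Test chemicals displace a radioligand from receptor prepared from CHO cells in a cell-free format, read after 4 hours by scintillation counting on filters. Screening starts at 25 uM in duplicate, and active chemicals then go to concentration series.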
# [6] = target: human Endothelin Receptor Type A (ETA), EDNRA (gene 1909) (UniProt P25101); test: NVS_GPCR_hETA: NovaScreen (NVS) G Protein-Coupled Receptor Assay for human Endothelin Receptor Type A (ETA) (AID 2283265)
# Summary of the method: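 Binding of radioligand to membrane protein extracted from SH-SY5Y cells was read by filtration and scintillation after 3 h. Compounds were screened at 25 uM in duplicate, with hits followed up in singleton concentration series to 50 uM.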
# [7] = target: human Dopamine Receptor D2 (DRD2), DRD2 (gene 1813) (UniProt P14416); test: NVS_GPCR_hDRD2s: NovaScreen (NVS) G Protein-Coupled Receptor Assay for human Dopamine Receptor D2 (DRD2) (AID 2283266)
# Summary of the method: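 Test compound (25 uM, duplicate in the primary screen; concentration series at follow-up) competed with radioligand for human DRD2 in CHO-derived membrane protein. Filter-based scintillation counting was done 1.5 hours after dosing, with loss of signal analysed against DMSO.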
# [8] = target: D(1A) dopamine receptor (Homo sapiens) (UniProt P21728); test: NVS_GPCR_hDRD1: NovaScreen (NVS) G Protein-Coupled Receptor Assay for human Dopamine Receptor D1 (DRD1) (AID 2283269)
# Summary of the method: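 Extracted HEK293 DRD1 is incubated 1 h with compound and a tritiated or iodinated radioligand, then filtered and counted. Screening runs 25 uM in duplicate with on-plate positive and negative controls.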
# [9] = target: human Muscarinic, M4 Receptor, CHRM4 (gene 1132) (UniProt P08173); test: NVS_GPCR_hM4: NovaScreen (NVS) G Protein-Coupled Receptor Assay for human Muscarinic, M4 Receptor (AID 2283274)
# Summary of the method: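 Filter-based scintillation counting of radioligand bound to CHO-expressed human M4 preparations after 1 h; loss of signal fitted versus DMSO. Initial duplicate testing at 25 uM, concentration-response follow-up for actives.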
# [10] = target: human Adrenergic, Beta 3 Receptor (Adrb3), ADRB3 (gene 155) (UniProt P13945); test: NVS_GPCR_hAdrb3: NovaScreen (NVS) G Protein-Coupled Receptor Assay for human Adrenergic, Beta 3 Receptor (Adrb3) (AID 2283262)
# Summary of the method: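 A cell-free filter binding assay read by scintillation counting, with displacement of a specific radioligand measured after 1 hour. The receptor source was SK-N-MC extracts (cells pretreated with isoproterenol and 8-bromo-cAMP). Compounds were first tested at 25 uM in duplicate and then in concentration series.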
# [11] = target: human Leukotriene B4 Receptor 1 (LTB4-BLT1), LTB4R (gene 1241) (UniProt Q15722); test: NVS_GPCR_hLTB4_BLT1: NovaScreen (NVS) G Protein-Coupled Receptor Assay for human Leukotriene B4 Receptor 1 (LTB4-BLT1) (AID 2283271)
# Summary of the method: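 Cell-free human neutrophil receptor preparation, 1 h exposure, radioligand binding read by filter scintillation counting. Single 25 uM duplicate screen, then concentration series topping at 50 uM; binding loss scored against DMSO baseline.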
# [12] = target: Muscarinic acetylcholine receptor M2 (Homo sapiens) (UniProt P08172); test: NVS_GPCR_hM2: NovaScreen (NVS) G Protein-Coupled Receptor Assay for human Muscarinic, M2 Receptor (AID 2283273)
# Summary of the method: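 Radioligand competition binding, cell-free, receptor from CHO; 1 h incubation; scintillation detection. Primary testing at 25 uM in duplicate.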
# [13] = target: Neuropeptide Y receptor type 2 (Homo sapiens) (UniProt P49146); test: NVS_GPCR_hNPY2: NovaScreen (NVS) G Protein-Coupled Receptor Assay for human Neuropeptide Receptor Y2 (NPY2) (AID 2283277)
# Summary of the method: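 Chemicals were first tested in duplicate at 25 uM, then actives in singleton concentration series to 50 uM. Tracer binding to SK-N-MC-derived protein measured cell-free after 1 h via filter scintillation; signal loss relative to DMSO.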
# [14] = target: human Dopamine Receptor D4.4 (DRD4.4), DRD4 (gene 1815) (UniProt P21917); test: NVS_GPCR_hDRD4.4: NovaScreen (NVS) G Protein-Coupled Receptor Assay for human Dopamine Receptor D4.4 (DRD4.4) (AID 2283264)
# Summary of the method: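 Filter-binding assay with a tritiated or iodinated ligand, cell-free receptor prepared from CHO, 1 hour. Loss of bound radioactivity versus DMSO; single 25 uM duplicate screen, then concentration-response for actives.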
# [15] = target: human Endothelin Receptor Type B (ETB), EDNRB (gene 1910) (UniProt P24530); test: NVS_GPCR_hETB: NovaScreen (NVS) G Protein-Coupled Receptor Assay for human Endothelin Receptor Type B (ETB) (AID 2283267)
# Summary of the method: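 Filter-based scintillation readout of radioligand displacement, 4 h, using membranes from human astrocytoma cells. Actives from a 25 uM duplicate screen were retested in concentration-response (top 50 uM) relative to DMSO baseline.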
# [16] = target: Muscarinic acetylcholine receptor M3 (Homo sapiens) (UniProt P20309); test: NVS_GPCR_hM3: NovaScreen (NVS) G Protein-Coupled Receptor Assay for human Muscarinic, M3 Receptor (AID 2283272)
# Summary of the method: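 Radioligand displacement binding on human M3 receptor in CHO-derived membranes, 1 h incubation, filter-based scintillation counting. Primary screen in duplicate at 25 uM; actives followed up in concentration series; loss of signal versus DMSO.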
# [17] = target: human Neuropeptide Receptor Y1 (NPY1), NPY1R (gene 4886) (UniProt P25929); test: NVS_GPCR_hNPY1: NovaScreen (NVS) G Protein-Coupled Receptor Assay for human Neuropeptide Receptor Y1 (NPY1) (AID 2283276)
# Summary of the method: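 Displacement of specific radioligand from NPY1 receptor of SK-N-MC origin, read by filtration and scintillation after 1 h. Compounds first tested at 25 uM in duplicate, then actives in concentration series; signal loss relative to DMSO.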
# Chain of human Adrenergic, Beta 1 Receptor (Adrb1), ADRB1 (gene 153) (P08588 whole entry, looked up): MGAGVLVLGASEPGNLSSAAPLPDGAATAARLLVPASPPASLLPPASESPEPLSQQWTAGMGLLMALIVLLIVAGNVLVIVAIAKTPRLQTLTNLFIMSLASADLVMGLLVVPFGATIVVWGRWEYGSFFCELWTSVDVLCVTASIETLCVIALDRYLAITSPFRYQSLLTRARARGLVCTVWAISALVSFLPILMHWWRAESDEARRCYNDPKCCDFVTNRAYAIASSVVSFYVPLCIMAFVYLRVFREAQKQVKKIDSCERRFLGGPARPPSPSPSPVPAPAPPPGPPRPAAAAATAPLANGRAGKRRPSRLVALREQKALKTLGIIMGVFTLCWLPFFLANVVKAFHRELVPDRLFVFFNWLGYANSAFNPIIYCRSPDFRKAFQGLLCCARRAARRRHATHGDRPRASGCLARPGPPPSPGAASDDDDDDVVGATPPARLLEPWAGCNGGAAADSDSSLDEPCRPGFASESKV
# Chain of D(1A) dopamine receptor (Homo sapiens) (P21728 whole entry, looked up): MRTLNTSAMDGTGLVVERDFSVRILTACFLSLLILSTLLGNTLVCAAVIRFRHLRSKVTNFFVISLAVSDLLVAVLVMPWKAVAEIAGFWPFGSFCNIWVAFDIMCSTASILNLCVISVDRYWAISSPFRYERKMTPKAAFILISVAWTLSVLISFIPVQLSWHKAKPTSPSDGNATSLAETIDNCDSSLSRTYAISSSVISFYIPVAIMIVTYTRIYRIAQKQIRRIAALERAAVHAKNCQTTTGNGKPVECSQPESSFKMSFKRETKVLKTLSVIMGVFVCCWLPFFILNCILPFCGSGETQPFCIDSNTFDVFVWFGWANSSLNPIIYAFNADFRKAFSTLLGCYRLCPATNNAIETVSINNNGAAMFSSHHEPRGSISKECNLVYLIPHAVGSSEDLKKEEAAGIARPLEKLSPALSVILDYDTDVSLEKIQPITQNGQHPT
# Chain of human Dopamine Receptor D4.4 (DRD4.4), DRD4 (gene 1815) (P21917 whole entry, looked up): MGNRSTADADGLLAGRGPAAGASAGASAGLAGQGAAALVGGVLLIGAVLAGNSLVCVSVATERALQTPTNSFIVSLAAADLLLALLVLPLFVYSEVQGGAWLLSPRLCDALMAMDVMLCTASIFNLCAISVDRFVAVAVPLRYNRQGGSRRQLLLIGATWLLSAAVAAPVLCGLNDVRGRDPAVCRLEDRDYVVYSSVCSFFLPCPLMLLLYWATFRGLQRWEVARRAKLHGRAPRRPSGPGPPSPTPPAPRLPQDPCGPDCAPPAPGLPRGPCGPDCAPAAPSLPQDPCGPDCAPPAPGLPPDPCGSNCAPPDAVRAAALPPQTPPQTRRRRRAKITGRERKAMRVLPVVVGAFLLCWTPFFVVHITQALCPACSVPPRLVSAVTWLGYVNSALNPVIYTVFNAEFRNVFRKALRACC
# Chain of human Opioid Receptor Delta 1 (Opiate D1), OPRD1 (gene 4985) (P41143 whole entry, looked up): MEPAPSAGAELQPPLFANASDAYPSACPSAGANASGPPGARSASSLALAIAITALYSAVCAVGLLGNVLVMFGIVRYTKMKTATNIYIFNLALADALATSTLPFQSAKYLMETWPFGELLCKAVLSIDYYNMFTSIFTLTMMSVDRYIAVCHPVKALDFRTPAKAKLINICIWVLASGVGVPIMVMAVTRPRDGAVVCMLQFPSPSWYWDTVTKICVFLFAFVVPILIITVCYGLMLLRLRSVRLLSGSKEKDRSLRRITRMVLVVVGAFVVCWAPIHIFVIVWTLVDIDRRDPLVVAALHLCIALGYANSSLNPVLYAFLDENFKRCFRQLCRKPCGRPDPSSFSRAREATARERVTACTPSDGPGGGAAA
# Chain of human Dopamine Receptor D2 (DRD2), DRD2 (gene 1813) (P14416 whole entry, looked up): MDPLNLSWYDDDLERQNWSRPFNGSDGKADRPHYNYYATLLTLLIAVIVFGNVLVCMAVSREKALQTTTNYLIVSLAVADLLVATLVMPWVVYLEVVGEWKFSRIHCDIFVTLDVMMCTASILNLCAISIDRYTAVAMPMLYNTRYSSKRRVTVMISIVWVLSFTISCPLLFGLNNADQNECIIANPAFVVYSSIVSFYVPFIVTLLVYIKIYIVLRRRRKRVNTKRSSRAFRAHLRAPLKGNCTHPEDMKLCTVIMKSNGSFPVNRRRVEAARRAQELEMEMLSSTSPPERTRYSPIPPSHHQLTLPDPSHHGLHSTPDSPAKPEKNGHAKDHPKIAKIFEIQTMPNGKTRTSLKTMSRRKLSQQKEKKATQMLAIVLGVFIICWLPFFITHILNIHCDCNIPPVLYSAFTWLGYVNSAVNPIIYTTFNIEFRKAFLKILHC
# Chain of human Adrenergic, Alpha 2c Receptor (Adra2C), ADRA2C (gene 152) (P18825 whole entry, looked up): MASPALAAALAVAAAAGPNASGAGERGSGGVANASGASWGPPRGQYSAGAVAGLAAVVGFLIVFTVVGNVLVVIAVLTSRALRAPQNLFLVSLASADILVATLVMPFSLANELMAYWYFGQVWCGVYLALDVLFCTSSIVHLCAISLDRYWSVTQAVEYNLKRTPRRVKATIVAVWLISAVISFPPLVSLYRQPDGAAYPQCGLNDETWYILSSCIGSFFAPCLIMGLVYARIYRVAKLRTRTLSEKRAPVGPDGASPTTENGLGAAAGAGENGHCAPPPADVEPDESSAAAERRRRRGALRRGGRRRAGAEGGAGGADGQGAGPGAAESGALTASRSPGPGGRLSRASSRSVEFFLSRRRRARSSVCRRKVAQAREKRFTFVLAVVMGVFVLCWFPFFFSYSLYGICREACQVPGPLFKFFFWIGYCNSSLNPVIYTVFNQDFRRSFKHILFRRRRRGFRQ
# Chain of human Neurokinin, NK2 Receptor, TACR2 (gene 6865) (P21452 whole entry, looked up): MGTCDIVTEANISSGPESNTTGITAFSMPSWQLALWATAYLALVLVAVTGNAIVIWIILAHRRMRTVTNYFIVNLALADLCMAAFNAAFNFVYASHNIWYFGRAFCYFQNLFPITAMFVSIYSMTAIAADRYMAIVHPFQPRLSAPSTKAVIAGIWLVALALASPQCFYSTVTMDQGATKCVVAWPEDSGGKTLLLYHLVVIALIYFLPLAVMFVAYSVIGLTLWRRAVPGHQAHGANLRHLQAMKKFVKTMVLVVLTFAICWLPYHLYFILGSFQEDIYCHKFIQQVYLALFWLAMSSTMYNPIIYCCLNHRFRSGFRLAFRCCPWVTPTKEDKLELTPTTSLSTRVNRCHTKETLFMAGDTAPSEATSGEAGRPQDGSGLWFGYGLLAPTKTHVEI
# Chain of human Muscarinic, M4 Receptor, CHRM4 (gene 1132) (P08173 whole entry, looked up): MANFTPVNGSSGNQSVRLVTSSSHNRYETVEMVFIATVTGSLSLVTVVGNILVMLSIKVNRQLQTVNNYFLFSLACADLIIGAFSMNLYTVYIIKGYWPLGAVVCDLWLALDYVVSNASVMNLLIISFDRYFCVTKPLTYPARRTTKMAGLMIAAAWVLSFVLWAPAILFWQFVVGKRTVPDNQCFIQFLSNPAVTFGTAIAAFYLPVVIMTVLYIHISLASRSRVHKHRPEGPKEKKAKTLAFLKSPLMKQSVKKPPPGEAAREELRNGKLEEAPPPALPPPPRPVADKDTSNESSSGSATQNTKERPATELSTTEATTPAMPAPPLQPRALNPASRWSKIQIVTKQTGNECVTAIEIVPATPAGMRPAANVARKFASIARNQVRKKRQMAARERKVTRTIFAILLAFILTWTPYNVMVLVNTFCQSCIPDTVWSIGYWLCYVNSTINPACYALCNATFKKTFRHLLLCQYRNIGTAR
# Chain of Type-1 angiotensin II receptor (Homo sapiens) (P30556 whole entry, looked up): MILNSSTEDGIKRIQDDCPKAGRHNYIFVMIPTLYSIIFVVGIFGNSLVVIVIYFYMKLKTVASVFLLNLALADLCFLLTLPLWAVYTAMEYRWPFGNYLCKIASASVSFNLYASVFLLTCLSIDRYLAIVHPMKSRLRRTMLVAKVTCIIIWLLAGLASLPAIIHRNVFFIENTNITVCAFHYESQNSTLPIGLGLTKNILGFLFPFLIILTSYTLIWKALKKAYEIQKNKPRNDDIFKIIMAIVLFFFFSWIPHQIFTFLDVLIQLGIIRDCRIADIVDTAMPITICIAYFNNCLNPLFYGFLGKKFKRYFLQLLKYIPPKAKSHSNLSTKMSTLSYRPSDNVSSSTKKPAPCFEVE
# Chain of Muscarinic acetylcholine receptor M3 (Homo sapiens) (P20309 whole entry, looked up): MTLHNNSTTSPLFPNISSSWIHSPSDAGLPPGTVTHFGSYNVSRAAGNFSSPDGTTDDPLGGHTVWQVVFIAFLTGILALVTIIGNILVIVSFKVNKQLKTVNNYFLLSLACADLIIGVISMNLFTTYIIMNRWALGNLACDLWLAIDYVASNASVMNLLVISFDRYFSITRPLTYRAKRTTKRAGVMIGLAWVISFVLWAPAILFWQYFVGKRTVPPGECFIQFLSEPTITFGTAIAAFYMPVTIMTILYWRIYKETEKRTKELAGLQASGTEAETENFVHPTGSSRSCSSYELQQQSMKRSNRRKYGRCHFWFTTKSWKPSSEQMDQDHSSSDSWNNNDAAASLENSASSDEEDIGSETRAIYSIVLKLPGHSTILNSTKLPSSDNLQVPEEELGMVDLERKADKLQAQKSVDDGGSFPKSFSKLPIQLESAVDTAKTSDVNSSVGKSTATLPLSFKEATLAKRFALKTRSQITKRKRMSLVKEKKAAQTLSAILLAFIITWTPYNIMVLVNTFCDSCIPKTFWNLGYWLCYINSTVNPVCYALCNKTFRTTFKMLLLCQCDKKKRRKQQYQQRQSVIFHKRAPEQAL
# Chain of Muscarinic acetylcholine receptor M2 (Homo sapiens) (P08172 whole entry, looked up): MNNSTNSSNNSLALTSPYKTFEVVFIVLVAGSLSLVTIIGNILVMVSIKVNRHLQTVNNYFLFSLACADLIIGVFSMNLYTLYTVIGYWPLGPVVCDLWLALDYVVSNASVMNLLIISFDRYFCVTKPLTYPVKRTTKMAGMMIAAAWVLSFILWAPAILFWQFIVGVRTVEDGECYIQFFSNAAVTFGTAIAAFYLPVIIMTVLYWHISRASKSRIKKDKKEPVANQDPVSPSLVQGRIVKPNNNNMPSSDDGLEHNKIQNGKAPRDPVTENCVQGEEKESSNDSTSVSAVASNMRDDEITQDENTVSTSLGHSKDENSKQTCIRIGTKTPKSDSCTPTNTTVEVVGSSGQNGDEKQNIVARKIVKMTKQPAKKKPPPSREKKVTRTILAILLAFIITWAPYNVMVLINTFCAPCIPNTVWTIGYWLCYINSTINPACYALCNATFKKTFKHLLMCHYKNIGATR
smiles,measurement,setting,value
Cc1cc(C)nc(NC(=O)NS(=O)(=O)c2ccccc2C(=O)OC2COC2)n1,outcome,[1],inactive
CC[C@H](C)[C@H]1O[C@]2(C=C[C@@H]1C)C[C@@H]1C[C@@H](C/C=C(\C)[C@@H](O[C@H]3C[C@H](OC)[C@@H](O[C@H]4C[C@H](OC)[C@@H](O)[C@H](C)O4)[C@H](C)O3)[C@@H](C)/C=C/C=C3\CO[C@@H]4[C@H](O)C(C)=C[C@@H](C(=O)O1)[C@]34O)O2 (tested in a mixture with another compound),AC50,[2],6.87 µM (active)
same,AC50,[3],6.06 µM (active)
same,AC50,[4],8.16 µM (active)
same,AC50,[5],6.9 µM (active)
Oc1cc(Cl)ccc1Oc1ccc(Cl)cc1Cl,AC50,[2],37.5 µM (active)
same,AC50,[3],6.8 µM (active)
same,outcome,[6],inactive
same,outcome,[7],inactive
same,AC50,[8],25 µM (active)
same,outcome,[8],inactive
same,outcome,[9],inactive
same,AC50,[5],25.5 µM (active)
same,AC50,[1],10.7 µM (active) and 25.5 µM (active) and 9.39 µM (active)
same,outcome,[1],inactive
COP(=S)(OC)Oc1ccc([N+](=O)[O-])cc1,AC50,[10],12.5 µM (active)
same,outcome,[11],inactive
same,outcome,[12],inactive
same,AC50,[9],12.1 µM (active)
same,AC50,[13],0.043 µM (active)
CCC(C)(C)C(=O)OC1=C(c2ccc(Cl)cc2Cl)C(=O)OC12CCCCC2,outcome,[3],inactive
Oc1ccc(Cl)cc1Cc1ccccc1,AC50,[2],33.3 µM (active) [middle of 5 runs]
same,AC50,[3],25.2 µM (active) [middle of 6 runs]
same,outcome,[4],inactive
same,AC50,[14],25.2 µM (active)
same,AC50,[7],33.5 µM (active) [middle of 6 runs]
same,outcome,[15],inactive
same,AC50,[8],33 µM (active) [middle of 6 runs]
same,AC50,[16],39.4 µM (active)
same,outcome,[16],inactive
same,outcome,[12],inactive
same,AC50,[9],31.8 µM (active) and 25.2 µM (active)
same,outcome,[9],inactive
same,outcome,[17],inactive
same,AC50,[5],29.2 µM (active) [middle of 6 runs]
same,AC50,[1],25.2 µM (active) and 13.3 µM (active)
O=S1OCC2C(CO1)C1(Cl)C(Cl)=C(Cl)C2(Cl)C1(Cl)Cl (configuration not stated),outcome,[9],inactive
